The whole screen tested about 1,400 compounds, of which about 380 (27%) were called active.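 The calls were made as follows: active = mean inhibition above 50% across duplicate retests at 10 µM; inactive = the rest.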 Some of the results follow.
Experiment: yeast NALP1 reporter signal suppression – S. cerevisiae, luminescence, single concentration, NALP1 inhibitor project, confirmation (AID 488841);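 also: plate controls were DMSO in galactose medium for no effect and cells in plain SD medium for full effect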
Conditions: S. cerevisiae NALP1/ASC/Caspase-1 reporter, beta-gal luminescence; at 10 µM; stronger effect = higher value

inhibition, active:
CC(=O)N(C1=C(Cl)C(=O)c2ccccc2C1=O)C1CCCCC1 58%, CC(C)CC(=O)/C(=C\c1ccc(Cl)cc1Cl)n1cncn1 100%, Brc1ccc(C=Nc2ccc(Nc3ccccc3)cc2)s1 51.1%, CCOC(=O)N1CCN(c2ccc(Cl)c(Cl)c2)CC1 60.3%, O=C(Nc1ccc2nc3n(c(=O)c2c1)CCCC3)c1cc([N+](=O)[O-])ccc1F 64.8%, Cc1ccc(C(=O)NCCc2cccc(Cl)c2)cc1[N+](=O)[O-] 53.2%, S=C(NCCCc1ccccc1)Nc1ccc(Cl)cc1 86.3%, Cc1cc(C)n(C(C[N+](=O)[O-])c2ccc(Cl)cc2)n1 (centres undefined) 92%

inhibition, inactive:
COn1c2c(c3c4nonc4ccc31)CCCC2 30.4%, Cn1nnc(NC(=O)/C=C/c2ccco2)n1 35%, CN(C)c1ccc(O)c2c1CC1CC3[C@@H](N(C)C)C(=O)C(C(N)=O)=C(O)[C@]3(O)C(=O)C1=C2O (some centres undefined) 28.8%, Cc1cc(Cl)c(OCCCCN2CCOCC2)c(Br)c1 40.9%, Cc1oc(C(=O)O)cc1COc1ccc2c3c(c(=O)oc2c1)CCC3 14.6%, COc1cccc(NC(=O)Cn2cnc3sc(C)c(S(=O)(=O)N4CCCCC4)c3c2=O)c1 20.9%, CN1CCc2cccc3c2[C@H]1Cc1ccc(O)c(O)c1-3 42.5%, CC(C)NCCCCOc1cccc(Br)c1 43.9%, Cn1c2ccccc2c(=O)c2c(=O)n(C3CCCCCC3)c(C3CCCCC3)nc21 41%, CCN1c2ccccc2-c2nc3ccccc3n2C1c1cccs1 (centres undefined) 32.9%, CC(C)CN=Cc1c(O)c([N+](=O)[O-])cc2oc3c(c12)CCCC3 35.5%, Cc1[nH][nH]c(=O)c1C(c1ccc(-c2ccc(Cl)c(Cl)c2)o1)c1c(C)[nH][nH]c1=O 24.6%, CN(C)Cc1ccccc1COc1ccccc1 23.2%, Cn1cccc1/C=N/N1CCN(Cc2ccc(Cl)cc2)CC1 31.7%, Cc1cccc(/C=N/n2c(-c3cc(-c4ccccc4)n[nH]3)n[nH]c2=S)c1 27.3%, O=C(O)C1CCN(C(=O)c2csc(-c3ccc4c(c3)CCO4)n2)CC1 22.9%, CCOc1ccc(OCCSc2nc3ccccc3o2)cc1 42.4%, CC(=O)OCC(=O)[C@H]1CC[C@H]2[C@@H]3CC=C4C[C@@H](O)CC[C@]4(C)[C@H]3CC[C@]12C 4.15%, CCc1cccc(OCCN2CCCC2)c1 29.9%, Cc1ccc(CN2CCN(/N=C/c3cccs3)CC2)cc1 34.5%, CC1CCCN(CCOCCSc2ccccc2)C1 (centres undefined) 39.5%

From PubChem BioAssay AID488841 (Sanford-Burnham Center for Chemical Genomics, 2010)
